Hits are enriched below; roughly 2.4% of the tested compounds scored in any of these assays.
SENP8 block-1 – inhibitors of human SENP8 protease; Q96LD8; recombinant SENP8, Nedd8 substrate fluorescence; inhibition, % at 20 µM; 360,000 tested, 0.64% active; AID 602440; in the data active = inhibition mostly above about 40%, no sharp cut-off; inactive = mostly below about 27%
Target sequence (Q96LD8 whole entry, looked up): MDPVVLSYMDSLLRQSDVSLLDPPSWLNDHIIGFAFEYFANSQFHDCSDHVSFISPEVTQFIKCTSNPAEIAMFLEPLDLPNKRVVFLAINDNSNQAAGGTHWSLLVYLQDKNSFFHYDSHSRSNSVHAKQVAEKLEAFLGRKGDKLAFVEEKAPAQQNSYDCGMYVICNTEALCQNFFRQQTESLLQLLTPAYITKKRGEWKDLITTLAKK
SENP6 block – inhibitors of human SENP6 protease. 330,000 tested, 1.8% active. Q9GZR1. AID 2599. Recombinant SENP6 catalytic domain, aminoluciferin luminescence. inhibition, % at 10 µM;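 active = inhibition above about 50% at the single tested dose, limit read from the data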;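 also: plate controls were DMSO wells with enzyme for no effect and DMSO wells lacking enzyme for full effect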
SENP7 inh – inhibitors of human SENP7 protease. Q9BQF6. recombinant SENP7, Z-RLRGG-aminoluciferin luminescence, 40 min. inhibition, % at 5 µM. 330,000 tested, 1.5% active;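 active = inhibition above about 50% at the single test dose, limit read from the data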;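 also: plate controls were DMSO with enzyme for no effect and no enzyme buffer wells for full effect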
Platelet DG rel – platelet dense granule release activity; human platelet-rich plasma, SFLLRN dense granule ATP release, luminescence; inhibition, %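 (compounds screened at 7.5 µM in platelet-rich plasma)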; 300,000 tested, 0.22% active; AID 1663;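 active = mean replicate score, as percent of positive control, at or above 50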
SENP8 block-2 – blocks the human protease SENP8. Q96LD8. purified SENP8, Z-RLRGG-aminoluciferin cleavage, luminescence. inhibition, % at 10 µM. 330,000 tested, 1.2% active. AID 2540; in the data active = inhibition above about 50%
SENP8 conf – human SENP8 inhibition, confirmed; shares compounds with SENP7 inh; Recombinant SENP8, Z-RLRGG-aminoluciferin luminescence, 60 min; inhibition, % at 12.5 µM; 6,200 tested, 40% active; AID 488912;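 active = mean inhibition across replicates above about 50%, limit read from the data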
SENP6 confirm – human SENP6 inhibition, confirmed; 6,200 tested, 58% active; inhibition, % at 12.5 µM; recombinant SENP6, Z-RLRGG-aminoluciferin luminescence; shares compounds with SENP7 inh; AID 488915
SENP7 confirm – human SENP7 inhibition, confirmed. 6,200 tested, 69% active. shares compounds with SENP7 inh. inhibition, % at 12.5 µM. recombinant SENP7, Z-RLRGG-aminoluciferin luminescence, 40 min
Casp3 SENP sel – caspase-3 inhibition (SENP selectivity assay); shares compounds with SENP7 inh; purified caspase-3, Z-DEVD-aminoluciferin luminescence, 60 min; inhibition, % at 12.5 µM; 6,200 tested, 60% active;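 active = mean inhibition above about 50%, limit read from the data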;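 also: plate controls were enzyme with DMSO for no effect and wells without caspase-3 for full effect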
Target sequence (P42574 28-227 limits assumed): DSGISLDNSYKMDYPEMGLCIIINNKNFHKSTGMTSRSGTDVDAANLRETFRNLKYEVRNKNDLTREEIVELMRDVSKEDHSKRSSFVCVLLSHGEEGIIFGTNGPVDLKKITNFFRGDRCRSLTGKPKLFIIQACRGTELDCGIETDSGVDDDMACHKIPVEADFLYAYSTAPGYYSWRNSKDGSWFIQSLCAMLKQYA
SENP luc ctr – interferes with luciferase luminescence in SENP counter-screen; shares compounds with SENP7 inh; Pre-incubated SENP8/Z-RLRGG-aminoluciferin, luciferase luminescence interference; inhibition, % at 12.5 µM; 6,200 tested, 39% active;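 active = mean inhibition above about 50% when retested at one dose, limit read from the data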;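 also: plate controls were DMSO wells with completed reaction for no effect and substrate without enzyme for full effect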
The depositor's hits bear a star; . = no result shown.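 The calls were made as follows, unless noted: active = mean inhibition above about 50% in the one-dose retest (limit read from the data); inactive = the rest.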

SMILES	SENP8 block-1	SENP6 block	SENP7 inh	Platelet DG rel	SENP8 block-2	SENP8 conf	SENP6 confirm	SENP7 confirm	Casp3 SENP sel	SENP luc ctr
Cc1cccc(/C=N\Nc2cn[nH]c(=O)c2Cl)c1	-193	76*	71*	22	55*	71*	67*	88*	76*	45
O=C(O)c1cccc(OCc2ccccc2Cl)c1	8	94*	75*	-6	79*	86*	86*	97*	82*	89*
COc1cc(Br)c(/C=C/c2ccc3cccc(O)c3n2)cc1OC	-39	11	5	0	-9	.	.	.	.	.
Cc1ccc(Nc2nc(N)c3ccccc3n2)cc1C	-101	-10	92*	44	93*	94*	96*	101*	94*	96*
COc1cc(CNc2nccn3ccnc23)cc(OC)c1	3	.	.	.	.	.	.	.	.	.
O=C(CNC(=O)C1COc2ccccc2O1)Nc1ccc(F)c(F)c1 (configuration not stated)	6	-14	6	.	-2	.	.	.	.	.
Cc1ccc(S(=O)(=O)NCCc2nnc3ccc(N4CCOCC4)nn23)cc1	5	.	.	.	.	.	.	.	.	.
Cc1cc(/C(N)=N/OC(=O)c2ccc(Cl)cc2)no1	31	85*	94*	11	80*	24	86*	97*	92*	21
O=C(COC(=O)c1ccc(Br)o1)Nc1ncc([N+](=O)[O-])s1	18	74*	28	.	65*	69*	66*	86*	78*	73*
CC(C)C(=O)Nc1ccc2nn(-c3ccccc3)nc2c1	-459	15	51*	0	1	42	40	71*	32	7
O=[N+]([O-])c1cc(-c2cccnc2)n[nH]1	21	.	.	.	.	.	.	.	.	.
C=CCn1c(O)c(N=NC(=S)Nc2ccccc2F)c2ccccc21	23	9	-2	4	-6	.	.	.	.	.
Cc1cccc(NC(=O)Nc2nnc([C@H]3C[C@H](O)[C@@H](CO)O3)s2)c1	5	.	.	.	.	.	.	.	.	.
Cc1ccc(NC(=O)Nc2ccc3c(c2)OCO3)c(OC(F)F)c1	3	24	24	1	-1	.	.	.	.	.
Cc1cccc(C(=O)Nc2cccc(C(=O)N/N=C/c3ccc4c(c3)OCO4)c2)c1	-148	50*	-7	1	34	58*	46	46	47	26
O=C(Nc1ccc(F)cc1)Nc1cccnc1Cl	16	81*	85*	30	77*	-7	78*	96*	88*	81*
COc1ccc(OC)c(C(=O)N2CCC(n3nccc3NC(=O)CC(C)C)CC2)c1	7	-23	-11	-8	-9	.	.	.	.	.
COc1cc(OC)c(-c2nc3ccccc3s2)cc1OC	-399	-8	4	-3	-10	.	.	.	.	.
Cn1cccc1C(=O)NCCc1ccc(Cl)cc1	-2	62*	55*	2	44	50	46	82*	72*	58*
CCOC(=O)C1=C(C)NC(C)=C(C(=O)OCC)C1C	-330	-8	9	-1	1	.	.	.	.	.
Oc1ccccc1-c1cc(-c2ccccc2Cl)[nH]n1	6	94*	95*	24	95*	98*	99*	102*	85*	95*
Oc1cc(O)cc(/C=C/c2ccc(O)c(O)c2)c1	-384	65*	45	.	44	63*	71*	83*	63*	73*
O=C(Nc1ccc(F)c([N+](=O)[O-])c1)c1ccc2c(c1)OCCO2	9	57*	69*	13	29	31	41	87*	61*	40

Screening data: PubChem BioAssay, several laboratories
